Giardia kill: Small Molecules that selectively kill Giardia lamblia: qHTS | activity change, % at 7.66 µM, hits read low | Giardia lamblia trophozoite viability | 340,000 compounds, 0.15% hits; in the data active means activity change below about -80%; inconclusive means between about -30% and that limit;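 further: parasites exposed to compound for two days anaerobically before the ATP read; on the % scale 0 is the no-effect control and ±100 the full control effect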
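Giardia lamblia trophozoites (100 cells/well) were incubated with compounds for 48 h at 37 deg C under anaerobic conditions. Viability was read as ATP content by one-step luminescence after 15-30 min at room temperature.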
p53 reactivation: qHTS assay for re-activators of p53 using a Luc reporter; H1299 p53-A138V BP100-luciferase reporter, luminescence, 24 h; Potency, µM (series often up to 92.2 µM), for inactives: at the top dose activity change, positive = activation, actives largely listed as activators; 320,000 compounds, 0.063% hits; AID 504706, 2011; further: potency means the concentration at half of the fitted maximal effect; % of control where 0% means no effect; nearly all actives have a fitted effect of over 45% in size
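p53-null H1299 cells stably carrying temperature-sensitive p53-A138V and a BP100-luciferase reporter were pinned with compounds (4-point, 1:5 series) and held 24 hrs at 37 deg C. Luminescence was read 10 min after detection reagent.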
B2AR arrestin: qHTS assay of beta-arrestin-biased ligands of beta2-adrenergic receptor; beta-arrestin recruitment to beta2AR, cell-based reporter; AID 492947, 2010; Beta-2 adrenergic receptor (Homo sapiens), P07550; 330,000 compounds, 0.02% hits; Potency, µM (titrated, usually from 46.1 µM), inactives show at the highest dose activation, usual class: activators;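 further: potency means the concentration at half of the fitted maximal effect; 0% = DMSO controls and full agonism = EC100 isoproterenol or metaproterenol; nearly all actives have a fitted effect of over 65% in size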
Mito fusion act: qHTS Assay for Small Molecule Inhibitors of Mitochondrial Division or Activators of Mitochondrial Fusion; 320,000 compounds, 0.23% hits; S. cerevisiae fusion-defective mutant growth rescue, CellTiterGlo 48 h; Potency, µM (doses to about 46.1 µM), without a hit: at the top dose growth rescue (activation), actives largely listed as activators; further: potency means the concentration at half of the fitted maximal effect; % of control where 0% means no effect; nearly all actives have a fitted effect of over 45% in size
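Compounds are tested for their ability to restore growth of mitochondrial fusion-defective yeast strains at non-permissive 37C in YPEG medium over 48 hours. Viability is quantified by luciferase luminescence.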
uPA surface inh: qHTS for Inhibitors of Cell Surface uPA Generation | cell surface uPA generation assay, qHTS | Potency, µM (top dose mostly 38.3 µM), without a hit: at the top dose activity change, negative = inhibition, actives largely listed as inhibitors | 330,000 compounds, 0.31% hits; active means well fitted inhibition curve with a large enough effect; inconclusive means small, poorly fitted or top-dose-only effect; inactive means no such curve, though single readings can be large or run the other way; tested in mouse RAW 264.7 cells; further: potency means the concentration at half of the fitted maximal effect; on the % scale 0 is the no-effect control and ±100 the full control effect; nearly all actives have a fitted effect of over 55% in size
ClpP mod: qHTS Assay for Activators of ClpP; ATP-dependent Clp protease proteolytic subunit (Bacillus subtilis (strain 168)), P80244; purified B. subtilis ClpP, FRET peptide cleavage, 20 min; Potency, µM (top dose mostly 57.5 µM), without a hit: at the highest dose activity change, negative = active; 340,000 compounds, 1.9% hits; active means well fitted falling curve with a large enough effect; inconclusive means small, poorly fitted or top-dose-only effect; inactive means no such curve, though single readings can be large or run the other way; further: potency means the concentration at half of the fitted maximal effect; the source files actives as falling curves though it sought activators and does not explain the sign; nearly all actives have a fitted effect of over 65% in size
Target sequence (P80244 whole entry, looked up): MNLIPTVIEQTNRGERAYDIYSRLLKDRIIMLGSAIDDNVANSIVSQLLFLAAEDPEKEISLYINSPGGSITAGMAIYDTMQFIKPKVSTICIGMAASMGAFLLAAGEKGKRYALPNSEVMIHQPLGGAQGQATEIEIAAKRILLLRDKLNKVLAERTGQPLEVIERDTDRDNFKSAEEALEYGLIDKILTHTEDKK
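FRET quenching reversal measured ClpP activation: 10 microg/mL B. subtilis ClpP at pH 8 with the FRET-FV decapeptide, read at 430 nm after 320 nm excitation. The 20-min minus 0-min signal was scaled between DMSO/no-enzyme wells and ADEP (5.8 microM final).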
The depositor's hits bear a star; ? = inconclusive; nt = no result shown. An excerpt weighted towards active compounds, which were near 2.1% of everything screened. Unless noted, the call rests on the fitted dose curve; in most records, active means well fitted curve in the direction sought with a large enough effect; inconclusive means small, poorly fitted or top-dose-only effect, or another doubt; inactive means no such curve, though single readings can be large; an effect the other way counts as inactive or inconclusive.

SMILES	Giardia kill	p53 reactivation	B2AR arrestin	Mito fusion act	uPA surface inh	ClpP mod
Cc1cccc(NS(=O)(=O)c2cccs2)n1	-23	4%	-1%	0%	-5%	20µM*
Cc1ccc2cc(C#N)c(NCCNC(=O)C3CC3)nc2c1C	11	2%	0%	1%	-4%	35µM*
O=S1(=O)CCOC[C@H](c2ccccc2)N1Cc1ccc(F)cc1	nt	nt	nt	nt	nt	1%
O=C(NCc1ccccc1)Nc1cccc2ccccc12	1	-3%	0%	-1%	-11%	-17%
Cc1cc(C)cc(OCC(=O)NCC2(N(C)C)CCCCC2)c1	nt	nt	nt	nt	nt	2%
CCOc1ccc2[nH]c(C)cc(=O)c2c1	-3	-2%	0%	7%	9%	4%
CCOC(=O)c1c(NC(=O)Nc2ccc(Cl)cc2)sc(C)c1C	11	0%	-1%	2%	3%	?
CCOc1ccccc1OCC(=O)Nc1ccc2[nH]c(=O)[nH]c2c1	-21	-9%	0%	1%	6%	-1%
Cc1cccc(NC(=S)NNC(=O)COc2ccc(Cl)cc2Cl)c1	8	nt	3%	22µM*	3%	2%
COc1ccc(CNC(=O)CCn2c(=O)[nH]c3ccccc3c2=O)cc1	2	1%	0%	4%	-1%	28µM*
CCn1ccnc1CN(C)Cc1cn(C)nc1-c1ccccc1F	-2	-3%	0%	-3%	0%	nt
CSc1ncc(C(=O)NCc2ccc(F)cc2)c(-c2ccccc2)n1	nt	nt	nt	nt	nt	-2%
Nc1c(C(=O)NCc2ccco2)c2nc3ccccc3nc2n1CCc1ccc(F)cc1	-16	-9%	0%	?	-9%	16µM*
Cc1cc(C)nc(-n2nc(C)cc2NC(=O)CN2CCCC2)n1	-10	-2%	?	-2%	11%	-1%
COc1cccc(N=C(N)N=C(N)N)c1	-24	-3%	-1%	4%	9%	0%
CCCCC(=O)Nc1ccc(C(=O)OCc2cc(=O)n3ccsc3n2)cc1	nt	nt	nt	nt	nt	-9%
CCCN(C(=O)Nc1cn(CC(C)C)c(=O)c2ccccc12)c1ccc(F)cc1	nt	nt	nt	nt	nt	4%
Cc1nn(C)c2c1c(-c1ccccc1)cc(=O)n2C(C)C(=O)NCCc1ccc(Cl)cc1 (centres undefined)	nt	nt	nt	nt	nt	4%
Cc1ccc(-c2cn3c(n2)sc2cc(C(=O)N4CCCCC4)ccc23)cc1	nt	nt	nt	nt	nt	25µM*
N#Cc1c(N2CCN(C(=O)c3ccco3)CC2)nc(-c2ccccc2)c2c1CCCC2	7	-17%	0%	30%	?	14µM*
C[C@@]12C(=O)Nc3cc(F)ccc3C(=O)N1[C@H]1c3cc(Br)ccc3OC[C@@H]1[C@@H]2c1ccccc1	-5	0%	1%	nt	?	-5%
CCC(C)NC(=O)C1=CC(c2ccc3c(c2)OCO3)=NS(=O)(=O)N1C (centres undefined)	nt	nt	nt	nt	nt	-1%
CCOc1cc(S(=O)(=O)N(CC)CC)c(OCC)cc1-n1cnnn1	0	-4%	0%	2%	nt	16µM*
O=C(CN1Cc2ccccc2C1=O)Nc1cc(F)ccc1F	nt	nt	nt	nt	nt	-2%
CCN(CC)CCCN(Cc1cc2ccc(C)c(C)c2[nH]c1=O)C(=O)NC1CCCCC1	15	-7%	0%	1%	nt	28µM*
Cc1cc(C)nc(Nc2nc(C)c3cc4c(cc3n2)OCO4)n1	-5	-24%	0%	-6%	6%	16µM*
Cc1ccc(C)c(Cc2c(C)nc3c(C(=O)N4CCOCC4)cnn3c2C)c1	-15	-28%	0%	6%	nt	28µM*
COc1cc(-c2nc(-c3ccc(NC(=O)c4ccc5c(c4)OCO5)cc3)no2)cc(OC)c1OC	-2	15%	0%	-3%	0%	20µM*
